High-throughput results from PubChem.
MT1-MMP txn act – MT1-MMP promoter transcription activation; 86,000 tested, 0.16% active; activation factor at 10 µM; AID 750; HT1080 MT1-MMP promoter luciferase reporter, luminescence, overnight; active compounds read high;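 active = activation factor of at least 2 for MT1-MMP transcription at 10 µM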
Smad3 inh – blocks human Smad3 binding to FoxH1 peptide; TR-FRET Smad3/Dy647-FoxH1 peptide binding, europium anti-His; inhibition, % at 25 µM; 88,000 tested, 0.29% active;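 active = compounds that reduce the energy-transfer binding signal between the protein and its labelled peptide by more than half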
Target sequence (P84022 whole entry, looked up): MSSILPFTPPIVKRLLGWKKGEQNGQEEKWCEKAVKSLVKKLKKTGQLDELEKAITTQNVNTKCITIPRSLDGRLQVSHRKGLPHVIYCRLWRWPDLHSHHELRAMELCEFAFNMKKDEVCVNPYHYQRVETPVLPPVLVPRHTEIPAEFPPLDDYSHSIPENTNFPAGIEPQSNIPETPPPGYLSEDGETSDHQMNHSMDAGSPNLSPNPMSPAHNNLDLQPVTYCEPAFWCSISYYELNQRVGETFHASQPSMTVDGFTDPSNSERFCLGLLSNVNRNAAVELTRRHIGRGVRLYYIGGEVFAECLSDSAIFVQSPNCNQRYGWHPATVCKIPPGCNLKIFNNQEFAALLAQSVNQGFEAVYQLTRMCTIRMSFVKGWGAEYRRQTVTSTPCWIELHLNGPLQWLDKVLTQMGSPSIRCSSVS
Measles CPE – protection of cells from measles virus; AID 841; 140,000 tested, 1.5% active; Measles virus-infected cells, CPE protection, absorbance; protection (pct of control), % at 4 µM; in the data active = protection mostly above about 24%, no sharp cut-off; inactive = mostly below about 26%
Numbers stand for hits; i = inactive; nt = no result shown; [ ] = remark or other dose. In the library only some 1.7% were active in any assay of this set; here they are far more common.

SMILES	MT1-MMP txn act	Smad3 inh	Measles CPE
CCOc1ccc(CCn2c(-c3ccco3)nc3ccccc3c2=O)cc1OCC	i	i	44
COC(=O)[C@@]1(Cc2ccccc2)[C@H]2c3cc(C(=O)N4CCCC4)n(CCO)c3C[C@H]2CN1C(=O)c1ccccc1	i	nt	nt
Cc1cc(N2CCN(C(c3ccccc3)c3ccccc3)CC2)n2ncnc2n1	i	i	i
COc1ccc(CNC(=O)Nc2cccs2)cc1OC	i	nt	i
CCOC(=O)/C=C/C(=O)N1CCc2ccccc21	nt	nt	25
C1CCN(CC[C@@H]2CCCCN2)CC1	nt	i	nt
CC(C)Cn1c(-c2ccc(Cl)cc2)cnc1SCC(=O)N1CCOCC1	i	i	95
NNC(=O)c1ccc(OCc2nc3ccccc3[nH]2)cc1	nt	i	nt
CCOC(=O)c1cnn(-c2nc(-c3cccc(F)c3)cs2)c1C(F)(F)F	nt	nt	i
O=C(CSc1nc2ccccc2c2ccccc12)c1ccccc1	nt	i	nt
O=C(c1ccccc1)c1cc([N+](=O)[O-])ccc1N1CCOCC1	nt	nt	i
O=C(CC1SCCNC1=O)Nc1cc(Cl)cc(Cl)c1 (stereo not given)	i	i	i
COC(=O)[C@@]1(Cc2ccc(F)cc2)[C@H]2c3cc(C(=O)N(C)C)n(Cc4ccsc4Br)c3C[C@H]2CN1C(=O)c1ccccc1	i	nt	nt
O=C(Cc1c2ccccc2nc2ccccc12)c1ccccc1	nt	nt	20
Cc1ccccc1OC1C(=O)N(Cc2ccc3c(c2)OCO3)C1c1sccc1C (stereo not given)	nt	nt	i
CCC1=C2CC[C@H]3C(=O)NC(=O)[C@H]3[C@H]2[C@@]2(Cc3ccccc3)C(=NCc3ccccc3)OC(=O)N2C1=O	i	nt	nt
CCN(CC)CC[n+]1ccc2c(C)c3[nH]c4ccc(O)cc4c3c(C)c2c1	nt	68	nt
CCOc1ccccc1N(C(=O)Cn1nnnc1-c1ccc(C)o1)C(CC)C(=O)NC(C)(C)C (stereo not given)	i	i	39.4
CCNc1nc(NCC)n2c(SC(C)C(=O)c3ccc(C)cc3)nnc2n1 (stereo not given)	nt	nt	i
O=C(Cc1cccs1)N/N=C/C(Br)=C/c1ccccc1	nt	nt	48
O=C(CSc1nnc2ccccn12)Nc1nsc(-c2ccccc2)n1	nt	nt	27
Cc1cc(C)nc(SCCc2cccc[n+]2C)n1	nt	i	nt
COc1ccc(C(=O)N2CCc3ccccc32)cc1	i	i	28
CCCCCCCCCSc1n[nH]c(N)n1	nt	nt	60
CCCCOc1ccc(C(=O)C(CN2CCOCC2)c2ccccc2)cc1 (stereo not given)	nt	i	41
SMILES	MT1-MMP txn act	Smad3 inh	Measles CPE
O=C(NCc1ccco1)C1(c2ccccc2)CCCC1	i	i	i
CC1CCc2sc(C(=O)OCC(=O)NCc3ccc(F)cc3)cc2C1 (stereo not given)	nt	nt	i
N#Cc1cn(-c2ccccc2)nc1-c1ccc2c(c1)OCCO2	i	i	i
COC(=O)c1cc(NC(=O)CC2SCCNC2=O)cc(C(=O)OC)c1 (stereo not given)	i	i	48
Cc1nc(CCNC(=O)Cc2ccc(F)cc2)cs1	nt	i	i
FC(F)(F)c1cccc(NCc2cn3cccnc3n2)c1	i	i	55
O=c1cc(-c2ccc(Cl)cc2)[nH][nH]1	i	i	41
Cc1ccc(C)c([C@@H]2NC(=O)c3ccccc3N2)c1	nt	i	nt
COc1cc(/C=N/OCC(=O)NC23CC4CC(CC(C4)C2)C3)ccc1OCc1ccccc1	nt	nt	49
Cn1c(CNc2ccc(Cl)cc2)nnc1SCc1ccccc1	i	i	i
Cc1ccc(Oc2cc(C)nc(-c3ccccc3O)n2)cc1	i	i	i
COc1ccc(OCCC(=O)OCC(=O)Nc2cccc(Br)c2)cc1	nt	nt	41
Cc1cs/c(=N/C(=S)Nc2ccccc2)n1C	nt	nt	i
Cc1cc(Cl)c(OCCCN(C)C)c(Br)c1	nt	nt	48
COc1ccc(C(=O)Nc2nc3c(s2)CCCC3)cc1S(=O)(=O)N1CCCc2ccccc21	nt	nt	36
CCCCn1c(C)nc2c(=O)n(C)c(=O)[nH]c21	i	i	29.1
C/C(CCc1ccccc1)=N\NC(=O)CC(=O)NCCc1ccccc1	nt	nt	i
CCOC(=O)Cc1c(C)nc2cc(C)nn2c1C	i	i	i
O=C(CSCc1ccc(F)cc1)N1CCN(c2ccccc2)CC1	i	i	79.5
COc1ccc(OC)c(Nc2nc(C3CC3)nc3c2nnn3Cc2ccccc2)c1	i	i	66
COc1ccc(-c2cc(C(=O)NCCc3ccccc3)no2)cc1OC	i	i	i
O=C(COC(=O)c1ccc(CNS(=O)(=O)c2ccc(F)c(Cl)c2)cc1)NCC1CCCCC1	nt	nt	i
COc1ccc(-n2c(C)cc(SC)c(C(C)=O)c2=S)cc1	nt	nt	98
Cc1cccc2c1CC(C)(C)N/C2=C\C(N)=O	nt	nt	i
CN(c1cccc(NC(=O)CN(c2cccc(Cl)c2)S(=O)(=O)c2ccc(Cl)cc2)c1)S(C)(=O)=O	nt	nt	i
SMILES	MT1-MMP txn act	Smad3 inh	Measles CPE
O[C@@H](c1cc(C(F)(F)F)nc2c(Cl)cc(Cl)cc12)[C@@H]1CCCCN1	nt	i	nt
Cc1ccc2nc(-c3ccc(N4C(=N)SC5CS(=O)(=O)CC54)cc3)sc2c1 (stereo not given)	nt	nt	i
CCOC(=O)C1CCN(C(=O)c2sc3nc(-c4ccccc4)cn3c2C)CC1	i	i	i
O=C(N/N=C/c1ccc(Br)s1)c1c[nH]c2ccccc12	nt	nt	i
CC1Cc2cc(-c3csc(NC(=O)Cc4cccs4)n3)ccc2N1S(C)(=O)=O (stereo not given)	i	i	102
CCOc1ccc(Nc2oc(-c3ccc(Cl)cc3)nc2C#N)cc1	i	i	i
C#CC[N+](C)(C)CCCCCCCCCCCC	nt	nt	i
CC(=NCCc1ccccc1)C1=C(O)CCC1=O	i	i	i
Cc1ccc(C(=O)NNC(=O)CCC(=O)Nc2cccc(Cl)c2C)cc1	nt	nt	i
Cc1ccc(S(=O)(=O)N2CCC(C(=O)Nc3ccccc3N3CCCCC3)CC2)cc1	i	nt	34.0
COc1cc2c(cc1NC(=O)c1ccc3c(c1)OCO3)oc1ccccc12	2.1	i	i
CC(C)NC(=O)c1cc(-c2ccc(Br)cc2)on1	5.1	i	i
CCN(CCNC(=O)C1CCCN(S(=O)(=O)CC)C1)c1ccccc1 (stereo not given)	i	i	i
O=c1c2ccccc2nc(-c2ccco2)n1Cc1ccccc1	i	i	i
c1ccc(Cn2nnc3c(Nc4ccc5c(c4)OCO5)nc(C4CC4)nc32)cc1	i	nt	i
CCN(CC)C(=O)N1CCn2c(nc3ccccc32)C1	i	i	i
Cc1cc(OCc2ccc(F)cc2)nc(-c2ccccc2O)n1	i	i	33
COc1ccccc1C1CN(c2ccc(F)cc2F)N=C1c1cccs1 (stereo not given)	i	i	i
COc1ccc(-n2c(SCC(=O)Nc3ccc4c(c3)OCO4)nc3ccccc3c2=O)cc1	i	i	i
Nc1nc2c(ncn2[C@@H]2C=C[C@@H](CO)C2)c(=O)[nH]1	nt	i	nt
O=C(Cc1cccs1)Nc1nc(-c2ccc(F)cc2F)cs1	i	i	i
COC(=O)c1ccc(C(/C=C/[C@@H](C)C(=O)NCCc2c[nH]c3ccccc23)NC(=O)OCc2ccccc2)cc1 (stereo not given in full)	i	nt	nt
COc1ccccc1N1CCN(C(CNS(=O)(=O)c2ccccc2)c2cccnc2)CC1 (stereo not given)	nt	i	33
CCCCNC(=O)C1C2C=CC3(CN(Cc4ccc(C)cc4)C(=O)C13)O2 (stereo not given)	i	i	i
Cc1ccc(C)c(NC(=O)NCc2ccc(Cl)cc2)c1	nt	i	nt
CCC(C)NC(=O)Cn1nc([N+](=O)[O-])c(Cl)c1C (stereo not given)	nt	nt	i
Cc1ccc([N+](=O)[O-])cc1-c1ccc(/C=N/NC(=O)c2cc3c(ccc4ccccc43)o2)o1	nt	nt	i
C[C@@H](C(=O)O)/C(=C/c1ccc2c(c1)OCO2)C(=O)O	nt	i	nt
